# This is a sample that favours compounds with a hit; in the whole collection about 0.67% have one here.
# Sa RN4220 lethal = S. aureus RN4220 growth inhibition. OD600, 16 h. inhibition, % (test concentration not listed). 330,000 tested, 0.33% active. AID 1259311; in the data active = inhibition above about 85%;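 also: plate controls were untreated cells for no effect and reference antibiotic for full effect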
# Sa ugtP lethal = compounds lethal to S. aureus RN4220 ugtP deletion mutant; OD600 growth, 16 h; growth inhibition, % (test concentration not listed); 330,000 tested, 0.54% active; AID 1259309; in the data active = growth inhibition above about 68%;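 also: plate controls were untreated wells for no effect and antibiotic for full effect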
# BH1578 lux ind = inducers of Vibrio cholerae quorum light production without autoinducers; V. cholerae BH1578 lux reporter, luminescence, 6 h; activation, % at 18.7 µM; 350,000 tested, 0.16% active; in the data active = activation mostly above about 9.7%, no sharp cut-off
# TcdB inh = blocks C. difficile toxin B glycohydrolase activity | P18177 | TcdB glycohydrolase enzymatic assay, plate reader | AID 652162 | inhibition, % at 9.99 µM | 350,000 tested, 0.24% active; in the data active = inhibition above about 10%
# Target sequence (P18177 whole entry, looked up): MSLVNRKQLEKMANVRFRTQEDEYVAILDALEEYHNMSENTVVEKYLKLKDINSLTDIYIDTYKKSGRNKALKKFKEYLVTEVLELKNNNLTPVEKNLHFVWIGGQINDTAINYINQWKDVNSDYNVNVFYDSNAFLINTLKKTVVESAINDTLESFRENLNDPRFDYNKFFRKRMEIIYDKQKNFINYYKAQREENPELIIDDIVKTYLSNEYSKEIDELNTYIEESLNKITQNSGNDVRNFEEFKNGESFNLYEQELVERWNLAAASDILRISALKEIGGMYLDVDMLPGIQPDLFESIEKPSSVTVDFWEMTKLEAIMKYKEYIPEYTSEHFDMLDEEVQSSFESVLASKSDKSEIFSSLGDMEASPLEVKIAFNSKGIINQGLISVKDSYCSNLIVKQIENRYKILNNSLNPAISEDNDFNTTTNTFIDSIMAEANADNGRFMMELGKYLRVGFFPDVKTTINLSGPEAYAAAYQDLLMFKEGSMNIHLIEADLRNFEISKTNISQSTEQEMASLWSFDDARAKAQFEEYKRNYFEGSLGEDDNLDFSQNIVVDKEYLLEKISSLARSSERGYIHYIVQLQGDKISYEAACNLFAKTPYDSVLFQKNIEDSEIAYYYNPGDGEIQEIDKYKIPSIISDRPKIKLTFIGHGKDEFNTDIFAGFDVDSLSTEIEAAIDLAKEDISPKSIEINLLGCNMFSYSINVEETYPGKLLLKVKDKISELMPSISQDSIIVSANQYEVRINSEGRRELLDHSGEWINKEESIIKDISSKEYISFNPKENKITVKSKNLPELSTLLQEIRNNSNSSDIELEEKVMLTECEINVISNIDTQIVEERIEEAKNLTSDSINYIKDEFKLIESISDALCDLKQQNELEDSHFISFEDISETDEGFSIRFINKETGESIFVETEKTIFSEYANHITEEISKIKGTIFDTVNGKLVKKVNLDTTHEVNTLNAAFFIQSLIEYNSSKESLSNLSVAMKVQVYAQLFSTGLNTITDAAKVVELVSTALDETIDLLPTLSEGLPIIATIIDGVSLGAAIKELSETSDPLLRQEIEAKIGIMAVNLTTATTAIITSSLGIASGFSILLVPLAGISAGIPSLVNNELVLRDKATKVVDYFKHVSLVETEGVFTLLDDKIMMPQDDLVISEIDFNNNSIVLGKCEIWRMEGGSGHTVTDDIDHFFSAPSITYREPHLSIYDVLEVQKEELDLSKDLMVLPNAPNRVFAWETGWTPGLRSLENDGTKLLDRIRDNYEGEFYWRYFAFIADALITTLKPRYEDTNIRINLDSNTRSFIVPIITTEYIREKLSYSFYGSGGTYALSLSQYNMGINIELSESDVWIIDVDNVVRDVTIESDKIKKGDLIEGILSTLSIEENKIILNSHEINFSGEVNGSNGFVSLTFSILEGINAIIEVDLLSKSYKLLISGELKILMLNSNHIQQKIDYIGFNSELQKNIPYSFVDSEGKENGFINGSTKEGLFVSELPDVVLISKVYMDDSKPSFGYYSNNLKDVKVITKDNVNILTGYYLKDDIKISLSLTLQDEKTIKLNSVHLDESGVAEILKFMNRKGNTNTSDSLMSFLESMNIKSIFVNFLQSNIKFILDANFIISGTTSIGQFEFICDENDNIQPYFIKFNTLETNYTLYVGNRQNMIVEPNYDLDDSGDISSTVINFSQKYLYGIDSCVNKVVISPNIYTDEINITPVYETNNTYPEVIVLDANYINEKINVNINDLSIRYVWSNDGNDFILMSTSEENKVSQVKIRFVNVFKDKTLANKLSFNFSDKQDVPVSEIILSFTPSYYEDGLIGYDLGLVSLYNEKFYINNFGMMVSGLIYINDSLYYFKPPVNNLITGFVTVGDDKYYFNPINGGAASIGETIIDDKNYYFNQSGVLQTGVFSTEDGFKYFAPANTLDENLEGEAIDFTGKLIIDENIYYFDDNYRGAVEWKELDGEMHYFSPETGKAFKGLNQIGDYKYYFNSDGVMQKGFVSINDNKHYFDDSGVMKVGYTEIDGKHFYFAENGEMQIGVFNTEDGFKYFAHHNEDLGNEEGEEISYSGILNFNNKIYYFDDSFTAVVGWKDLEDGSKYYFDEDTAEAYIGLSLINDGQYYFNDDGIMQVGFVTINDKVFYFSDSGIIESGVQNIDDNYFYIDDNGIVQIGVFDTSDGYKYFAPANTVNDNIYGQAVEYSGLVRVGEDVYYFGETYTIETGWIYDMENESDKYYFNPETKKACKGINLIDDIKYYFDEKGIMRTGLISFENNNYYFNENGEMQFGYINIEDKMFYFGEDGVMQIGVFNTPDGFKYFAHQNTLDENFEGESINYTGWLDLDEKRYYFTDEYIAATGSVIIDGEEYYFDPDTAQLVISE
# Starred values were filed as active, the others as inactive; i = inactive; . = no result given; + = active, no number.
SMILES,Sa RN4220 lethal,Sa ugtP lethal,BH1578 lux ind,TcdB inh
Cc1nc(SCc2ccccc2F)c2cnn(-c3ccccc3)c2n1,97,+,.,.
O=C(COC(=O)c1cc2ccccc2o1)c1ccccc1,0,-5,1,.
COc1ccc(NC(=O)CN(C)C(=O)CSc2nc3ccccc3s2)cc1,3,10,20*,1
COc1ccc2cc(C(C)=NNC(=O)c3cc(-c4cccnc4)nc4ccccc34)ccc2c1,4,1,.,.
CNC[C@H](CC1CCCCC1)NC[C@H](CO)NCCc1cccc(C(F)(F)F)c1,.,.,i,0
CN1c2ccc(-c3ccccc3)cc2[C@H]2[C@H](CCN2C(=O)CN2CCOCC2)[C@H]1CO,.,.,.,14*
O=C(NC1CC1)C1=CC(c2coc3ccccc3c2=O)CC(OCCCCO)O1 (stereo not given),5,4,.,.
CCOc1ccc2c(c1)C(=NN1C(=O)c3ccccc3C1=O)C(=O)N2,5,5,.,.
Cc1ccccc1C(=O)NC(=S)Nc1ccccc1N1CCCC1,0,85*,0,-4
CC(C(=O)Nc1ccc2ccccc2c1)C1C[C@]1(C)C(NS(=O)(=O)c1ccc(-c2ccccc2)cc1)c1ccccc1 (stereo not given in full),3,5,.,.
O=C(O)c1cn(-c2ccc(N3CCCC3)c(F)c2)c2c(F)c(F)c(F)cc2c1=O,8,100*,1,0
COc1ccc(NC(=O)Nc2nc(C)cc(C)n2)c(OC)c1,3,2,-1,11*
Cc1ccc(Oc2cc([N+](=O)[O-])cc3c2C(=O)Nc2ccccc2O3)cc1,97*,91*,i,.
O=C(COc1ccccc1)Nc1nnc(-c2ccc(Cl)cc2)o1,13,-1,0,-1
Cc1cc(C(=O)Nc2cccc3c2OC(CN(C)S(=O)(=O)c2ccccc2)C(C)CN(C(C)CO)C3=O)n(C)n1 (stereo not given),9,1,.,.
COc1cc2c(cc1N)-c1ccc(N)cc1C2=O,.,.,i,20*
CC1CN(C(C)CO)C(=O)c2cc(NC(=O)Nc3ccc4c(c3)OCO4)ccc2OC1CN(C)S(=O)(=O)c1cn(C)cn1 (stereo not given),5,0,.,.
COc1ccc(/C=N/NC(=O)CSc2nnc(CCCc3ccc(OC)c(C)c3)o2)cc1,.,.,33*,.
Cc1nn(C)c(C(=O)Sc2ccccc2)c1[N+](=O)[O-],-2,8,i,0
COC(=O)CC1=C(C(=O)OC)C2(C(=O)Nc3c(C)cccc32)C(C#N)=C(N)O1 (stereo not given),97*,95*,3,.
COc1ccc(C(=O)/C=C2\Sc3ccccc3N2C)cc1,7,7,0,2
Cc1ccc(SCCC(=O)N/N=C/c2cccnc2)cc1,.,.,0,10*
O=C(C1=CC(C2CC2)CC(OCCCCO)O1)N1CCN(Cc2ccc3c(c2)OCO3)CC1 (stereo not given),6,5,.,.
COc1ccccc1NC(=O)CN1CCN(c2ccccc2OC)CC1,-5,-12,i,1
CCN1C(=O)C2C(c3ccc(-c4ccc(OC)cc4)c(OC)c3)N[C@@](C)(C(=O)OC)C2C1=O (stereo not given in full),3,-5,.,.
SMILES,Sa RN4220 lethal,Sa ugtP lethal,BH1578 lux ind,TcdB inh
C=CCNC1=C(Cl)C(=O)c2ccccc2C1=O,95*,90*,0,.
CC(C)(C)C1C=C(C(=O)N2CCN(Cc3ccccc3)CC2)OC(OCCCCO)C1 (stereo not given),9,2,.,.
CO[C@@]1(NC(=O)C2SC(=C(C(N)=O)C(=O)O)S2)C(=O)N2C(C(=O)O)=C(CSc3nnnn3C)CSC21 (stereo not given in full),100*,100*,.,.
COc1ccc(C2CC=C(C(=O)O)C(c3cccc(Cl)c3)N2S(=O)(=O)c2ccccc2C)cc1 (stereo not given),18,-2,.,.
O=c1oc(C2(O)CCCCC2)cc2ccc(C=Cc3ccc(F)cc3)cc12,5,7,.,.
Cc1nn(-c2ccccc2)nc1C(=O)Nc1nnc(C(F)(F)F)s1,79,86*,0,3
CC(=Cc1ccccc1)C(=O)NCCc1ccccc1,-1,12,.,.
O=C(c1ccccc1F)n1c2c(c3ccccc31)CCCC2,-12,93*,0,2
Cc1cccc(/C=C/C(=O)c2cc(Br)ccc(=O)c2O)c1,99*,99*,.,.
O=C1C=C(c2cc(Cl)cc(Cl)c2)CC(c2ccc(F)cc2)C1 (stereo not given),-8,16,.,.
CN(C)c1ccc(/C=C/c2ccc3c4ccccc4ccc3[n+]2-c2ccccc2)cc1,98*,98*,-1,0
Oc1ccc2c(ccc3[nH]cnc32)c1,5,-10,-1,17*
COc1ccc(CCC(C)=NNC(N)=O)cc1,2,10,.,.
O=C(NCC(c1cccnc1)N1CCN(c2ccc(F)cc2)CC1)c1ccc2c(c1)OCO2 (stereo not given),-14,-1,i,.
Cn1c(CCNC(=O)c2ccco2)nc2cc(NC(=O)C3CCCCC3)ccc21,-4,-5,-1,.
COc1cc(/C=C(/NC(=O)c2ccccc2)C(=O)Nc2ccccc2)c([N+](=O)[O-])cc1OC,14,-2,0,.

# High-throughput results from PubChem.
